The values below come from PubChem BioAssay.

Sequence of Fibroblast growth factor 2 (Homo sapiens) (P09038 whole entry, looked up): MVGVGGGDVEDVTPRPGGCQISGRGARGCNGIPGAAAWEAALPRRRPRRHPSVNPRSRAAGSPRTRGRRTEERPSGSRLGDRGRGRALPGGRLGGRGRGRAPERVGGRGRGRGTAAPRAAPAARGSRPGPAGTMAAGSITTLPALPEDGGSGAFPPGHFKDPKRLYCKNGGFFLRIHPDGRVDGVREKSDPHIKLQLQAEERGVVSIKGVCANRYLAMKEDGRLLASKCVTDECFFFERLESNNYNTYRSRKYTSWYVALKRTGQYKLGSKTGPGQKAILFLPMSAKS

The assay has as its target Fibroblast growth factor 2 (Homo sapiens) (UniProt P09038). In words: basic fibroblast growth factor binding to printed compounds – biochemical, small-molecule microarray, 635/667 nm fluorescence, primary screen (AID 1133). Particulars: FGF2, fluorescence 635/667, higher = more signal.
Turning to `CCOC(=O)C1=NO[C@@]2(C=C(Br)C3(OCCCO3)[C@H]3O[C@H]32)C1`, the composite z-score came out at 1.14.
The same measure for `C#CCCCON=C1C[C@@H](O)[C@@H](O)[C@@H]2[C@@H]3C(=O)N(C(C)(C)C)C(=O)[C@@H]3CC[C@H]12`: -0.127; for `CO[C@@H]1COC(=O)[C@@H](C)COC(=O)[C@@H](C)NC(=O)CC=C[C@@H]1C`: 1.7.
Take `COC(=O)CC=C[C@@H](C)[C@@H](C=NO[C@H](C)c1cn([C@H](CO)Cc2ccccc2)nn1)NS(=O)(=O)c1ccc(C)cc1`: the composite z-score stood at 0.0757.
Compound `O=C(C=Cc1ccc2c(c1)OCO2)c1ccc(F)cc1` yielded a composite z-score of 1.31.
In the case of `CCOC(=O)[C@H](CC(C)C)NC(=O)CCC1CC(OC(=O)NCc2cccc3ccccc23)CC2(CCCC(COC(=O)NCCOC)O2)O1` (some centres not stated) it was 0.648; in that of `C[C@@H]1C=CCC(=O)OC[C@H]2O[C@@H](C=C[C@@H]2O)[C@H](C)C=CCC(=O)OC1`, 1.98; in that of `CCOC(=O)[C@H](CC(C)C)NC(=O)CCC1CC(OC(=O)NCc2cccc3ccccc23)CC2(CCCC(COC(=O)NCCCN3CCCC3=O)O2)O1` (some centres not stated), 0.737.
In the case of `CSCC[C@@H]1NC(=O)CC=C[C@@H](C)COC(=O)[C@@H](C)COC1=O` it was 0.0867; in that of `COc1ccc(O[C@H]2C=C[C@@H](c3ccccc3)O[C@@H]2CON=C(C)CCN2CCc3nc(-c4ccccc4)c(-c4ccccc4)cc3C2)cc1`, 0.0194.
In the case of `C=COC[C@@H]1CN2[C@@H](CC[C@@H](C)[C@@H]2c2ccc(Br)cc2)C(=O)O1` it was -0.285; in that of `COC(=O)CC=C[C@@H](C)[C@@H](C=NOCC[C@@H]1C=C[C@H](OC(C)=O)[C@@H](COC(C)=O)O1)NS(=O)(=O)c1ccc(C)cc1`, 0.237.
